NALP1 yeast inh: NALP1 inhibition; inhibition, % at 10 µM; AID 2071; S. cerevisiae NALP1/ASC/caspase-1 growth, X-gal OD620, 72 h; 280,000 tested, 0.61% active; in the data active = inhibition mostly above about 24%, no sharp cut-off; inactive = mostly below about 32%
dFosB act: mouse delta FosB homodimer activation. purified delta FosB, TAMRA-CDK5 oligo fluorescence polarization; percent of positive-control signal above neutral wells. activation, % at 25 µM. 340,000 tested, 0.99% active. AID 493131;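 active = mean activation above about 17%, with every replicate also reaching it, limit read from the data, passing the limit was not always enough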
Target sequence (P13346 whole entry, looked up): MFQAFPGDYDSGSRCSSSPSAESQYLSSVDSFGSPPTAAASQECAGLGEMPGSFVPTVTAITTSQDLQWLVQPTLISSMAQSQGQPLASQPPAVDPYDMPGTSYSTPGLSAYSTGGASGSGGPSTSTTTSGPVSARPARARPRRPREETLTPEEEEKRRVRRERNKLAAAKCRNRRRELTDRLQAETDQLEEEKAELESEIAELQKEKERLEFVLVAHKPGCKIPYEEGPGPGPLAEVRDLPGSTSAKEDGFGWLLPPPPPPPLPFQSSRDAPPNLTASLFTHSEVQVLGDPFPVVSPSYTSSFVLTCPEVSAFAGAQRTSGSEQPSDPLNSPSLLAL
UBC13 polyUb: human UBC13 polyubiquitination inhibition; inhibition, % at 20 µM; P61088; AID 485273; 330,000 tested, 0.47% active; UBC13 polyubiquitin chain formation, TR-FRET; in the data active = inhibition above about 45%, passing the limit was not always enough
Target sequence (P61088 whole entry, looked up): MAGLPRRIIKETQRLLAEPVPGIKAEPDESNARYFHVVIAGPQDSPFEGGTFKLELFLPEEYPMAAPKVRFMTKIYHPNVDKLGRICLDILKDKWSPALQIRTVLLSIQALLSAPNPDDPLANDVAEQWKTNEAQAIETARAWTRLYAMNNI
Yeast superoxide: caloric restriction mimetics inhibiting age-related superoxide in yeast. S. cerevisiae aged cells, superoxide DHE fluorescence; active compounds read low. superoxide response (% of plate mean), % at 10 µM. 330,000 tested, 0.18% active. AID 2690;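 active = superoxide response under a set limit, about three screen SD below normal, cut at about 65% in these data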;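 also: yeast aged for seven days with compound at 30 °C before DHE staining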
GRIN3A LBD mod: modulators (binders) of human NR3A ligand-binding domain; NR3A LBD differential scanning fluorimetry, Tm shift; 0% = protein alone, 100% = glycine-bound protein; Tm shift relative to glycine control, % at 25 µM; 340,000 tested, 2.5% active;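 active = melting temperature shift of at least 10% of the positive control shift, at one fixed dose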
Superoxide pick: confirmation of caloric restriction mimetics inhibiting yeast age-related superoxide; superoxide response (% of plate), % at 10 µM; 850 tested, 1% active; S. cerevisiae aging, superoxide DHE fluorescence; active compounds read low; shares compounds with Yeast superoxide; AID 434994;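 active = superoxide signal below 65% of the plate average of sample wells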;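 also: cells aged with compound for 7 days at 30 degrees C before staining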
DHE fluor count: compound alters DHE oxidation or fluorescence in yeast. fluorescence response, % at 10 µM. 850 tested, under 10 active. AID 435000. S. cerevisiae BY4741, flow cytometry; active compounds read low. shares compounds with Yeast superoxide;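 active = fluorescence response below 15%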;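 also: lower means stronger quenching of DHE signal or ROS scavenging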
Hits are given with their value; 0 = inactive; - = no result shown. Shown are actives, neighbours in structure and some others; about 4.3% of the full set was active somewhere.

SMILES	NALP1 yeast inh	dFosB act	UBC13 polyUb	Yeast superoxide	GRIN3A LBD mod	Superoxide pick	DHE fluor count
COC(=O)CC1Sc2ccccc2NC1=O (configuration not stated)	0	0	0	0	14	-	-
Cc1cc(Cl)ccc1N=c1ssnc1Cl	0	0	0	0	24.2	-	-
COc1ccc(CC(=O)N(Cc2ccccc2)c2cccc(C)c2)cc1OC	0	0	0	64	0	0	0
Cc1cccc(C(=O)O/N=C(\N)c2ccc(Br)cc2)c1	0	0	0	0	0	-	-
COc1ccc(C2=NN(C(=O)CCC(=O)O)C(c3ccc(OC)cc3)C2)cc1 (configuration not stated)	0	0	0	0	0	-	-
O=C(NC(=S)NN1CCCCC1c1cccnc1)c1ccc(Cl)cc1Cl (configuration not stated)	0	0	0	0	0	-	-
COc1ccc(OC)c(N=c2ssnc2Cl)c1	0	0	0	0	0	-	-
O=C(Cc1ccccc1F)Nc1cc(S(=O)(=O)N2CCOCC2)ccc1N1CCCC1	-	-	0	0	0	0	0
O=C(CCNC(=O)c1ccc(Br)cc1)OCc1ccccc1Cl	-	0	0	63	0	0	0
CCOC(=O)c1ccccc1N/C=C/C(=O)c1cccs1	0	0	0	63	0	0	0
Nc1nc(-c2ccc(-c3ccccc3)cc2)cs1	0	0	0	0	0	-	-
COc1ccc(C2NC(C(=O)O)Cc3c2[nH]c2ccccc32)cc1OC (configuration not stated)	0	0	0	0	0	-	-
O=C(CSc1nc2ccccc2[nH]1)N1CCN(S(=O)(=O)c2ccc(Cl)cc2)CC1	0	0	0	0	0	-	-
CCCC(O)(c1ccc(OC)cc1)C(CN1CCOCC1)c1ccc(Cl)cc1 (configuration not stated)	0	0	0	0	0	-	-
FC(F)(F)c1cnc(COc2cc(Cl)cc(Cl)c2)c(Cl)c1	0	0	0	0	0	-	-
CCCCCC(=O)NC(=S)Nc1cccc(C(C)=O)c1	0	0	0	60	0	0	0
O=C(Cc1ccc(Cl)cc1)NCCc1cnc[nH]1	0	0	0	0	0	-	-
CCCCNC(=S)N(C)/N=C/c1c(F)c(F)c(F)c(F)c1F	0	0	0	0	20	-	-
COC(=O)CN1C(=O)C2(OCCCO2)c2ccccc21	0	0	0	0	0	-	-
O=C(Nc1ccccc1N1CCN(c2ccccc2)CC1)c1ccccc1	0	0	0	0	0	-	-
COc1ccc(-c2cc3ccc(OC)cc3cn2)cc1	-	0	0	0	41	-	-
CN(C)S(=O)(=O)c1ccc(C(=O)OCn2nnc3ccccc3c2=O)cc1	0	0	0	65	0	0	0
O=C(c1cc2ccccc2c(=O)o1)N1CCCC1	0	-	0	0	-	-	-
Cc1ccc(F)cc1NC(=O)CN1CCN(c2ccccn2)CC1	0	0	0	0	0	0	0
CC(=O)c1c(C(C)=O)c(C)n(Cc2ccccc2)c1C	0	0	0	0	0	-	-
SMILES	NALP1 yeast inh	dFosB act	UBC13 polyUb	Yeast superoxide	GRIN3A LBD mod	Superoxide pick	DHE fluor count
O=c1cc(CSc2nc(NCc3ccc(Cl)cc3)c3ccccc3n2)nc2ccc(Cl)cn12	-	0	-	-	0	-	-
O=C(c1ccccc1)N1CCN(c2ccccc2)CC1	-	0	-	-	0	-	-
COc1cccc(OCCNS(=O)(=O)c2ccccc2[N+](=O)[O-])c1	-	0	0	0	0	-	-
Cc1cc(NC(=O)CNCC(c2ccccc2)N(C)C)c([N+](=O)[O-])cc1C (configuration not stated)	0	0	0	43	0	0	0
COc1cc(OC)c(C(=O)Nc2ccc3ccccc3c2)cc1OC	0	0	0	0	0	-	-
COc1ccccc1CN(C(=O)CNC(=O)c1ccco1)C(C(=O)NCC1CCCO1)c1ccccc1 (configuration not stated)	0	0	0	0	0	-	-
O=C(CN1CCN(c2ccccn2)CC1)Nc1cc(F)ccc1F	0	0	0	0	0	0	0
CC(C)Cn1c2ccccc2c2cc(C(=O)O)ccc21	0	0	0	0	0	0	0
Cc1ccc(C2=NCCn3c2c2ccccc2[n+]3[O-])cc1	-	0	0	0	0	-	-
COc1ccc(C(=O)NCc2ccncc2)cc1S(=O)(=O)N1CCOCC1	-	0	0	0	0	-	-
CCN(C[C@H]1N[C@@](Cc2ccccc2)(C(=O)OC)[C@H]2C(=O)N(Cc3ccccc3)C(=O)[C@@H]12)C(=O)Nc1ccc(F)cc1	-	0	0	0	0	-	-
COc1ccc(-n2ncc3c(NCC(C)C)ncnc32)cc1	0	0	0	0	17	0	0
CC(C)OC(=O)C(=O)NNc1ccccc1	0	0	0	0	0	-	-
Cc1cccc(NS(=O)(=O)c2cc(C(=O)N3CCN(C)CC3)ccc2C)c1	0	0	0	64	0	0	0
Cc1cc(C(=O)COc2cccnc2[N+](=O)[O-])c(C)n1-c1ccccc1	0	0	0	58	0	0	0
CC(=NCCc1ccccc1)C1=C(O)C(c2ccccc2)OC1=O (configuration not stated)	0	0	0	52	0	0	0
Cc1ccc(N2C(=O)CC(N(CCc3ccccc3)C(=S)Nc3ccc(N(C)C)cc3)C2=O)cc1 (configuration not stated)	0	0	0	0	0	-	-
Cc1sc(NC(=O)Nc2ccccc2)c(C(N)=O)c1C	0	-	0	0	12.6	-	-
CCOC(=O)c1cc2c(ccn2-c2ccc(F)cc2)n1CC(=O)N(CC)CC	0	0	0	0	0	-	-
CCc1c(C)nc2c(-c3ccccc3)c(-c3ccccc3)[nH]n2c1=O	0	0	0	0	0	0	0
O=C(c1ccccc1)N1CCN(c2ccc(Cl)cc2)CC1	0	0	0	0	0	0	0
CC(C)(C)c1ccc2c(c1)N(CC(=O)O)C(=O)CO2	0	0	0	0	0	-	-
O=[N+]([O-])c1cnccc1Nc1ccccc1	33.4	0	0	0	0	-	-
CCSc1ncc(Cl)c(C(=O)Nc2ccc(S(N)(=O)=O)cc2)n1	0	0	0	63	0	0	0
CCOC(=O)C1CCN(S(=O)(=O)c2cn(C)c(C)n2)CC1	0	0	0	0	0	-	-
Cc1ccc(/C=C/S(=O)(=O)NCC(=O)OCC(=O)N2CC(=O)Nc3ccccc32)cc1	0	0	0	0	0	-	-
COc1ccc(-c2csc(C)n2)cc1Br	0	0	0	0	0	-	-
O=S1(=O)N=C(N(CCO)/N=C/c2ccc(Br)cc2)c2ccccc21	0	0	0	0	0	-	-
CCCC(=O)NC(=S)Nc1cccc(C(C)=O)c1	0	0	0	0	0	-	-
